Only a selection was taken, and hits are over-represented in it overall.
RT RNaseH block – HIV-1 RT RNase H inhibitors, primary screen, biochemical, fluorescence. Gag-Pol polyprotein (Human immunodeficiency virus type 1 group M subtype B (isolate …. inhibition, % at 10 µM. 65,000 compounds, 1.9% hits. RT-RNase H RNA/DNA duplex cleavage; in the data active = inhibition above about 50%
RmlC RmlD mix – RmlC and RmlD coupled enzyme inhibitors, primary screen, biochemical, 384-well, compound mixtures, retest. RmlC/RmlD coupled enzyme inhibition, 384-well mixture HTS. inhibition, % at 5.5 µM. 110,000 compounds, 0.39% hits; in the data active = inhibition above about 30%, passing the limit was not always enough; inconclusive = no clear call, values can overlap the other calls
Large screens that a line does not name were inactive.

COc1cc(OC)c(-c2nn3c(-c4ccco4)nnc3s2)cc1OC	none
CCOC(=O)c1cc(OC(=O)c2ccccc2)n(-c2ccccc2)n1	none (no result: RT RNaseH block)
COc1ccc(-c2c(=O)n(OCc3ccccn3)c3ccccc3[n+]2[O-])cc1OC	RT RNaseH block 56
Cc1nc2sc3c(c2c(=O)[nH]1)CCC3	none
Cc1oc(/N=C/c2c(O)ccc3ccccc23)c(C#N)c1C	RT RNaseH block 73 (no result: RmlC RmlD mix)
Cc1ccc2cc(C#N)c(SCC(=O)NCC3CCCO3)nc2c1 (stereo not drawn)	none
Cc1ccc(-c2nnn(CC(=O)Nc3ccc(S(=O)(=O)N4CCC(C)CC4)cc3)n2)cc1	none
COc1ccc(N2C(=O)C(Cl)=C(N3CCCC(C)C3)C2=O)cc1 (stereo not drawn)	none (no result: RT RNaseH block)
Cc1oc(C)c2c(=O)ccc3c(c12)OC(N)=C(C#N)C3c1ccccc1Cl (stereo not drawn)	none
Cc1ccc(C2C=C(c3ccccc3)Nc3ncnn32)cc1 (stereo not drawn)	none (no result: RT RNaseH block)
CN(CC(=O)Nc1sccc1C#N)C1CCCCC1	RT RNaseH block 58
Cc1ccc(SC(C)C(=O)Nc2ccc(S(=O)(=O)N3CCOCC3)cc2)cc1 (stereo not drawn)	none (no result: RT RNaseH block)
CC(C)CC(C(=O)Nc1oc(-c2ccco2)c(-c2ccco2)c1C#N)N1C(=O)c2ccccc2C1=O (stereo not drawn)	RT RNaseH block 62
COc1ccc2c3c(cccc13)NN=C2C	RT RNaseH block 57 (no result: RmlC RmlD mix)
CCCCCCC1C(C#N)=C(N)OC2=C1C(=O)CC(C)(C)C2 (stereo not drawn)	none
Cc1oc(/N=C/c2ccccc2O)c(C#N)c1C	none
CO/N=C(\C(=O)N[C@@H]1C(=O)N2C(C(=O)O)=C(COC(N)=O)CS[C@H]12)c1ccco1	none
O=C(Nc1ccc(N2CCCCC2)cc1)c1ccccc1	none
C=CCOC(=O)C(C#N)c1nc2ccccc2nc1N1CCN(Cc2ccc3c(c2)OCO3)CC1 (stereo not drawn)	none
COc1ccc(/C(O)=C2\C(=O)C(=O)N(c3cc(C)on3)C2c2ccccc2OC)cc1 (stereo not drawn)	none
CCOC(=O)c1cc(OC(=O)c2cccs2)n(-c2ccccc2)n1	RT RNaseH block 50
Clc1ccc(-c2nn3c(Cn4cnc5ccccc54)nnc3s2)c(Cl)c1	RT RNaseH block 71 (no result: RmlC RmlD mix)
COc1ccc(Oc2nc(Oc3ccc(OC)cc3)nc(Oc3ccc(OC)cc3)n2)cc1	RT RNaseH block 57
CC1(C)CC(=O)C2=C(C1)N(c1cccc(O)c1)C1=C(C2)C(=O)CC(C)(C)C1	RmlC RmlD mix 39
CCC(Sc1nc(C)cc(C)n1)C(=O)O (stereo not drawn)	none
O=c1cc(CSc2nnc(-c3cccs3)n2Cc2ccccc2)nc2sc3ccccc3n12	RT RNaseH block 51
Cc1cc(C)n(-c2ccc(C(=O)Nc3ccccc3N3CCOCC3)cc2)n1	none
Cc1cc(NC(=O)c2cc(-c3ccccc3)on2)n(-c2ccccc2)n1	none
Cc1cccc(NC(=O)c2sc3nc(-c4ccccc4)cn3c2C)n1	none
CCOC(=O)c1c(-c2ccco2)csc1N	RT RNaseH block 56
Cc1ccc(-c2nnn(CC(=O)NCc3ccccc3)n2)c(-n2cnnn2)c1	none
Cc1ccccc1-c1nn2c(-c3ccccc3)nnc2s1	none
COc1cccc(CNc2ccc(S(N)(=O)=O)cc2)c1OC	none
CCOC(=O)c1c(-c2ccco2)csc1NC(=O)CSc1nnc(N)s1	none (no result: RT RNaseH block)
CCOC(=O)CS(=O)(=O)c1nc(-c2ccc(F)cc2)cc(C(F)(F)F)n1	RT RNaseH block 55
Cc1ccc(S(=O)(=O)Nc2ccc3oc(=O)sc3c2)c(C)c1	RT RNaseH block 60
CCOC(=O)N1CCC(N2C(=O)c3ccccc3C2Nc2ccc3c(C)cc(=O)oc3c2)CC1 (stereo not drawn)	RmlC RmlD mix 89
Cc1ccc(-c2c(=O)n(OCc3ccccn3)c3ccccc3[n+]2[O-])cc1	none (no result: RT RNaseH block)
CC1(C)S[C@@H]2[C@H](NC(=O)[C@H](N)c3ccc(O)cc3)C(=O)N2[C@H]1C(=O)O	none (no result: RT RNaseH block)
C[C@H](NC(=O)Cn1cncn1)c1ccccc1	none (no result: RT RNaseH block)
COc1cccc(C(=O)Nc2cccc(OCC(=O)O)c2)c1	none (no result: RT RNaseH block)
O=C(c1cccs1)N(Cc1ccccn1)Cc1ccco1	none
Cc1cc(NC(=O)c2cc(-c3ccc4c(c3)OCO4)on2)n(-c2ccccc2)n1	RT RNaseH block 55, RmlC RmlD mix inconclusive
Cn1c(=O)c2c(nc(N3CCC(C(N)=O)CC3)n2CCSc2nc3ccccc3s2)n(C)c1=O	none (no result: RmlC RmlD mix)
Cc1ccc(NC(=O)c2cc(NC(=O)c3ccco3)ccc2N2CCOCC2)cc1	none
OCC1(O)OC[C@@H](O)[C@H]1O (stereo partly drawn)	none (no result: RT RNaseH block)
O=c1c2cc(N3CCOCC3)ccc2[nH]c(=S)n1Cc1ccc(Cl)cc1	none (no result: RT RNaseH block)
O=C1c2ccccc2C(=O)N1Cc1nc(-c2ccncc2)no1	none
CO/N=C(\C)c1ncc(C(F)(F)F)cc1N1CCOCC1	none (no result: RT RNaseH block)
COc1ccc(-n2ncc3c(N4CCCCC4)ncnc32)cc1	none
CCN1C(=O)/C(=C/c2cccs2)SC1=Nc1ccc(OC)cc1	none (no result: RT RNaseH block)
O=C(c1ccc2nc3ccccc3c(=O)n2c1)N1CCN(Cc2ccc3c(c2)OCO3)CC1	RmlC RmlD mix 31 (no result: RT RNaseH block)
COc1ccc(-n2ncc3c(N4CCN(c5cccc(C)c5C)CC4)ncnc32)cc1	RT RNaseH block 84 (no result: RmlC RmlD mix)
CCC(Sc1ccc(C(=O)O)cc1)C(=O)O (stereo not drawn)	RT RNaseH block 57
COc1ccc(-c2cn3c(C)c(C(=O)Nc4cccc(C)n4)sc3n2)cc1	RT RNaseH block 51
O=C(Nc1ccc(N2CCCC2)cc1)c1cccc(F)c1	RT RNaseH block 59
Clc1ccc(Cl)c(-c2nn3c(Cn4cnc5ccccc54)nnc3s2)c1	none
S=C1SCN(Cc2ccccn2)CN1Cc1ccco1	RT RNaseH block 52
O=C(c1cccn2c(=O)c3ccccc3nc12)N1CCN(Cc2ccc3c(c2)OCO3)CC1	none
Nc1ccc2nn(-c3cccc4ccccc34)nc2c1	none
Cc1cccc(NC(=S)NC2CC3CCCC(C2)N3CC(C)C)c1C (stereo not drawn)	none (no result: RT RNaseH block)
Cc1cccc(-n2nnc(C(=O)Nc3ccc(F)cc3)c2N)c1	none
Cc1ccc2nc(SCC(=O)NCC3CCCO3)c(C#N)cc2c1 (stereo not drawn)	RT RNaseH block 59
COc1nc(Oc2ccc(C(=O)O)cc2)nc(Oc2ccc(C(=O)O)cc2)n1	none (no result: RT RNaseH block)
Cc1ccc(Cn2c(=S)[nH]c3ccc(N4CCOCC4)cc3c2=O)o1	RT RNaseH block 64
NC(=O)c1c(NC(=O)CN2CCCC2)sc2c1CCCC2	none
Cc1ccccc1Cn1c(=O)n(Cc2ccco2)c(=O)c2ccccc21	none
CN1CCN(C2=C(Cl)C(=O)N(Cc3ccccc3)C2=O)CC1	none
Cc1oc(C(=O)O)cc1CSCc1cc(C(=O)O)c(C)o1	RT RNaseH block 51
COc1ccccc1C(=O)Nc1ccc(C(=O)N2CCCC2)cc1	none (no result: RT RNaseH block)
COC(=O)C1C(O)=C(C(C)=N)C(=O)CC1(C)C (stereo not drawn)	none
COc1ccccc1C1c2c(oc3ccc(Cl)cc3c2=O)C(=O)N1c1cc(C)on1 (stereo not drawn)	RT RNaseH block 51 (no result: RmlC RmlD mix)
Cn1nnnc1SCC1=C(C(=O)O)N2C(=O)[C@@H](NC(=O)[C@H](O)c3ccccc3)[C@H]2SC1	RT RNaseH block 61
COc1ccc(C2C=C(c3ccccc3)Nc3nc(NC(C)=O)nn32)cc1 (stereo not drawn)	RmlC RmlD mix 40 (no result: RT RNaseH block)
CSc1oc(-c2ccco2)nc1S(=O)(=O)c1ccc(Br)cc1	none
CCCOC(=O)c1c(N)sc2c1CCC2	none
